The results in this text go back to publication PMC12136788.

Sequences and labels used below:
B1: chr7:54825262:54825263:-_ENSG00000132432_ENST00000352861|hu_hu|hu_hu_hu_mus_False|68_108 (ssRNA)
RNA: GGGAGUUCUACAGUCCGACGAUCCUGACUUGGCUCAUCCACAAACUGCAUUACCUGAUCCAUGUUUUACCCAACCGGGAUUGAGAGCGUAGAGACACGUAGCUCAGGAGAGAACCGAGCCCAACGGAACCGGAAGCUGGCAACCAACAGAGGAUUGAGCAUCA
B2: chr5:73697939:73697940:+_ENSMUSG00000029152_ENSMUST00000031038|mus_mus|motif|central (ssRNA)
RNA: GGGAGUUCUACAGUCCGACGAUCUCCUUGGGCAAUAUGGUCAGUAAUACCAGUGGGAGUGGACUCGUUCAUAGAAGCACGGAAUGGAAUUGGCUCAUAACGAGGAAGCGCCUCCUUUUCUAUGUUGUCUGCUGCUGGAGAUGUCAACAGAGGAUUGAGCAUCA
B3: chr10:98281081:98281082:-_ENSG00000077147_ENST00000371142|hu_mus|motif|central (ssRNA)
RNA: GGGAGUUCUACAGUCCGACGAUCAUCGCAAUACAGUCCCCCAGUCAGUCUGUACAUCCAAAUGCAUCCAGGAACCGGCACCGGCGCGACAUUAUUAAUGUUAUAUACAUUUAUUGCCCCCCUUGUUUUGUUUAAUAAUUUCUUCAACAGAGGAUUGAGCAUCA
B4: chr2:47388980:47388981:-_ENSG00000143933_ENST00000272298|hu_mus|hu_hu_hu_mus_True|68_98 (ssRNA)
RNA: GGGAGUUCUACAGUCCGACGAUCUUCAUCUGUUAACUUCUCUCCAAGGUUUGUCAUCACAUGGCGAAGUUCUGCAGCACUAAUAUAGCCAUUGCCAUCCUUAUCAAACACACGGAAUGCUUCUCUAAUCUCUUCUUCACUGUCCAACAGAGGAUUGAGCAUCA
B5: 132634964_132635084_86_5pUTR_ENSMUSG00000030750_ENSMUST00000033006|mouse|control|control (ssRNA)
RNA: GGGAGUUCUACAGUCCGACGAUCCCCGCCUCCAGGGCGGAGAGAUCGCCAGACUGGAGCUCCUACUGGUGGGCUACGCGCAUUCUCCCGCUCACCAGCGGAGUACUUCCGUUUUCCCCGCCCGCUCUGUUGCUAUGGCGCCUUCAACAGAGGAUUGAGCAUCA
B6: chr2:24222969:24222970:+_ENSG00000173960_ENST00000309033|hu_mus|FALSE|FALSE (ssRNA)
RNA: GGGAGUUCUACAGUCCGACGAUCAUUAAUGACACAGCUAUUUAAUGUCAUAUUGGCUAACUAAUAUUUGAAAAAUAGGUAUUUUUUUCUGAAUAGCCUGUUGAGAAAAAUGCACUGACCCUGGCUUAGAGCCAUGUCACUCUCCAACAGAGGAUUGAGCAUCA
B7: chr16:94664741:94664742:+_ENSMUSG00000040785_ENSMUST00000117648|mus_hu|mus_mus_mus_hu_False|48_78 (ssRNA)
RNA: GGGAGUUCUACAGUCCGACGAUCUGGUACUGAUCUUGGUAGCUGAUAUUCAGGAGAAAUGUUGGCCAAGGGUGUAUAUAUGCUGGUGAACUGCGACAAACCUGGUAACACGUUUAUGUAUGCUGGCGGUGUCUGGGUGAUAUCCAACAGAGGAUUGAGCAUCA
B8: 203421096_203421216_3307_3pUTR_ENSG00000204217_ENST00000374580|human|control|control (ssRNA)
RNA: GGGAGUUCUACAGUCCGACGAUCAGAUCCAGAGAAUUAGGCCUCUGUGCUCUUCUGGGCUUUGAUGGCCCAGGAUCUGCUGCUGUGCUUGGAACACCCUGUGCAAGAACAUCUUGUUCUGAACAUGGAUUGCUGUUGUUGUUACAACAGAGGAUUGAGCAUCA
B9: chr11:87793471:87793472:-_ENSMUSG00000020483_ENSMUST00000020775|mus_mus|mus_mus_mus_hu_False|68_98 (ssRNA)
RNA: GGGAGUUCUACAGUCCGACGAUCUGGACUUGAAAAUAAAAAAAAUAGCUGGAUCCCCCACCCCCCCACAGUGUCAACCCUACACGAGAGUUUUGAAGGCGACUCAUGAAAAUCAGCAGCUCAAACGGCAAUGACCACCCCACCCAACAGAGGAUUGAGCAUCA
B10: chr11:87793471:87793472:-_ENSMUSG00000020483_ENSMUST00000020775|mus_mus|mus_mus_mus_hu_False|38_88 (ssRNA)
RNA: GGGAGUUCUACAGUCCGACGAUCUGGACUUGAAAAUAAAAGAAUAAGCUAGAUUUCCCACCCCCCCACAUUGUCAACCCUACACGAGAGUUUUGAAUGAUUCAUAAGAAAAUCAGCAGCUCAAACGGCAAUGACCACCCCACCCAACAGAGGAUUGAGCAUCA
B11: chr11:87793471:87793472:-_ENSMUSG00000020483_ENSMUST00000020775|mus_mus|mus_mus_mus_hu_False|58_98 (ssRNA)
RNA: B9 RNA with G70U, C82U, A83G
B12: chr4:57314706:57314707:+_ENSG00000128050_ENST00000264221|hu_mus|hu_hu_hu_mus_True|18_58 (ssRNA)
RNA: GGGAGUUCUACAGUCCGACGAUCCAGAAUUUCAAAAAUAGCUUGUGUGGCAUGACUCAUGAUGUCCACUUCAGUCUGGCCUAUAAGAAGGCCAGCAAAACAGAAUUUUGCAGCAAUCAGCUGUUCCUCAGACCACUGUGGAUCCAACAGAGGAUUGAGCAUCA
B13: chr11:87793471:87793472:-_ENSMUSG00000020483_ENSMUST00000020775|mus_mus|mus_mus_mus_hu_False|88_98 (ssRNA)
RNA: B9 RNA with G50A, C54U, C55U, G70U
B14: chrX:16864032:16864033:-_ENSG00000102054_ENST00000404022|hu_hu|FALSE|FALSE (ssRNA)
RNA: GGGAGUUCUACAGUCCGACGAUCCAUGAUGUUAUCCUCAGACACUGAGCAAAUGACCCAAGGCUCAUUGGGGUUCCAGCUAAAAUCUGAAAUCUUAGCAGUGUGUCCUCCAUGAAUAAACAGGAGUUCUGGAGGCCCAUCUUCCAACAGAGGAUUGAGCAUCA
B15: chr11:87793471:87793472:-_ENSMUSG00000020483_ENSMUST00000020775|mus_mus|mus_mus_mus_hu_False|1_98 (ssRNA)
RNA: B9 RNA with G70U, C140A, A141C
B16: chr11:87793471:87793472:-_ENSMUSG00000020483_ENSMUST00000020775|mus_mus|mus_mus_mus_hu_False|1_108 (ssRNA)
RNA: GGGAGUUCUACAGUCCGACGAUCUGGGGGCUGGGGAAAAAGAAUAAGCUGGAUCCCCCACCCCCCCACAUUGUCAACCCUACACGAGAGUUUUGAAGGCGACUCAUGAAAAUCAGCAGCUCAAACGGCAAUGACCACCCACCCCAACAGAGGAUUGAGCAUCA
B17: chr11:87793471:87793472:-_ENSMUSG00000020483_ENSMUST00000020775|mus_mus|mus_mus_mus_hu_False|98_98 (ssRNA)
RNA: B9 RNA with G70U
B18: chr11:87793471:87793472:-_ENSMUSG00000020483_ENSMUST00000020775|mus_mus|mus_mus_mus_hu_False|38_98 (ssRNA)
RNA: B10 RNA with G41A, U44A, A45U, A50G, U54C, U55C
B19: chr4:57314706:57314707:+_ENSG00000128050_ENST00000264221|hu_mus|hu_hu_hu_mus_True|1_18 (ssRNA)
RNA: B12 RNA with G78C, G86C, A141G
B20: chr14:103803487:103803488:+_ENSG00000100664_ENST00000558506|hu_hu|FALSE|FALSE (ssRNA)
RNA: GGGAGUUCUACAGUCCGACGAUCGAGUUUAUGAUGUGUGUCAAGCAUGCCUCGAUAGCCACAGGCUUUACAAGAAUUACCUAUUGUUUGCUUCUUUGGAUUGACAUGCAAAUCUGUUUCAGGAUUCUCACAUUCAGGACAGAGCAACAGAGGAUUGAGCAUCA
B21: chr11:68315578:68315579:+_ENSG00000110075_ENST00000393800|perfect_dup|motif|central (ssRNA)
RNA: GGGAGUUCUACAGUCCGACGAUCUGGAGGUUCGAUACACGUCAGGAGCCUGAGCAACAAAUCCAUGAUAGCAGAAGUUCCGGUGUGCUUUAUAAUAAGGUCUACAAAAUCAUGCUUCUUCUUUAAGAAAUCCACAAUCUGUUCCAACAGAGGAUUGAGCAUCA
B22: chr2:216981417:216981418:+_ENSG00000079246_ENST00000392132|hu_hu|hu_hu_hu_mus_True|28_68 (ssRNA)
RNA: GGGAGUUCUACAGUCCGACGAUCCUGAUACUGGUCCUUGCCAGCAAGGGCAUUAUCAGUGCCAUCUGUACCAAACAGGACUAACGCAAUCUCAUCUUUGCUCUCCGCAAACACCUGUCGUUGGACAAACAUAGUCAUCACUUUCAACAGAGGAUUGAGCAUCA

Where a chain is given by its changes, count along the chain named. In all, about 24,000 sequences were measured (“enrichment r”: median about 0.99, highest 2% from about 3.7 on). Only a selection was taken, and the highest values are over-represented in it overall.

The experiment concerns the target T1, UNK ZnF1-3 (human, UniProt Q9C0B0 31-174).
T1 sequence: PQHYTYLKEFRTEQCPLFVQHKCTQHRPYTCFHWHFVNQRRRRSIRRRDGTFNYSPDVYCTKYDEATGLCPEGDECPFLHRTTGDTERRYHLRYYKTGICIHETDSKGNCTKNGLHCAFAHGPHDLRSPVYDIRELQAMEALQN
In words: nsRBNS (natural sequence RNA bind-n-seq); RBNS binding buffer (assumed for nsRBNS): 25 mM Tris pH 7.5, 150 mM KCl, 3 mM MgCl2, 0.01% Triton X-100, 500 ug/ml BSA, 20 U/ml SUPERase-In, 4 C; UNK is unkempt and MSI1 is Musashi-1; names of the RNAs are library labels; protein concentration not given here; high values mean tight binding.
In the case of B1, the binding signal was 1.72 enrichment R. In the case of B2 it was 1.27 enrichment R; in that of B3, 1.36 enrichment R. For B4, the binding signal turned out to be 0.882 enrichment R. The molecule B5 registered a binding signal of 0.567 enrichment R. As for B6, the figure is 0.836 enrichment R; as for B7, 1.01 enrichment R; as for B8, 0.924 enrichment R. Consider B9, for which the binding signal came to 3.54 enrichment R.

On to B10, for which the binding signal is 1.97 enrichment R.

B11 returned a binding signal of 3.93 enrichment R. Consider B12, for which the binding signal amounted to 0.97 enrichment R. As for B13, the figure is 3.58 enrichment R; as for B14, 1.18 enrichment R. Molecule B15 displayed a binding signal of 3.94 enrichment R.

B16 yielded a binding signal of 1.72 enrichment R. In the case of B17 it was 4.07 enrichment R. With B18, the binding signal was determined as 4.29 enrichment R. In the case of B19 it was 0.937 enrichment R; in that of B20, 1.32 enrichment R.

In turn, B21 gave a binding signal of 1.87 enrichment R. B22 yielded a binding signal of 0.739 enrichment R.
